Screening data as filed in PubChem.
Compounds with a hit are over-represented: about 12% of the library has one in this group of screens.
HCV inhibitor: qHTS Assay for Inhibitors of Hepatitis C Virus (HCV). Huh7.5.1 HCVcc-Cre infection, luciferase reporter, 44 h. Potency, µM (top dose mostly 41.8 µM), most hits filed as inhibitors. 3.4% of 340,000 active. AID 651820, 2012
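1,000 cells/well; 4 h culture; + compound; + HCVcc-Cre (~0.5 moi); 44 h; luciferase substrate, RT 15 min; read 15 sec.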
NS1 inh: qHTS Assay for Inhibitors of Influenza NS1 Protein Function; Potency, µM (doses to about 46.1 µM); 0.4% of 270,000 active; calls by dose curve; further: actives are rising curves; nearly all actives have a fitted effect of over 50% in size
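OD600 was taken as the measure of yeast growth restored by compound in an NS1-expressing S. cerevisiae strain. Cells had been washed out of glucose medium and diluted 1:100 into galactose -URA medium, pH 6.0.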
Pf growth 48h: Primary qHTS for delayed death inhibitors of the malarial parasite plastid, 48 hour incubation | 5.9% of 310,000 active | P. falciparum luciferase growth in erythrocytes, 48 h | Potency, µM (highest dose often 28.7 µM), actives largely listed as inhibitors
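Cell-based growth assay: transgenic P. falciparum expressing firefly luciferase, cultured in red cells within RPMI 1640 containing 0.5% w/v Albumax, 24 mM bicarbonate and gentamycin. A drop in luciferase activity indicates inhibition.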
AMA1 RON2 block: qHTS for Inhibitors of AMA1-RON; Towards Development of Antimalarial Drug Lead: Primary Screen | AlphaScreen AMA1-biotinylated RON2 peptide binding | 0.2% of 360,000 active | Plasmodium falciparum AMA1 (3D7) - RON2 peptide interaction | Potency, µM (series often up to 58.2 µM), hits mostly inhibitors; further: nearly all actives have a fitted effect of over 45% in size
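AMA1 (3D7) with his tag at 25 nM final met compounds first, then biotinylated RON2 peptide at 25 nM; detection used donor plus acceptor beads, 10 µg/mL apiece, read by AlphaScreen after 30 min at room temperature.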
SARS PLP yeast: qHTS of Yeast-based Assay for SARS-CoV PLP | S. cerevisiae expressing SARS-CoV PLpro, growth rescue | Potency, µM (series often up to 32.9 µM), most hits filed as activators | 0.19% of 330,000 active | AID 485353, 2010; calls by dose curve; further: nearly all actives have a fitted effect of over 55% in size
Pf growth 96h: Primary qHTS for delayed death inhibitors of the malarial parasite plastid, 96 hour incubation | P. falciparum luciferase reporter growth, 96 h | Potency, µM (titrated, usually from 28.7 µM), usual class: inhibitors | 6.9% of 320,000 active
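Cell-based qHTS: luciferase-tagged P. falciparum in erythrocytes (2% hematocrit, 0.05% parasitemia final) incubated with compounds for 96 hours, 37 C, 5% CO2; luciferase detection reagent then added and luminescence measured.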
Each line names hits and unclear results; the compound was inactive in the other large screens; ! = not active in a repeat. Unless noted, the call rests on the fitted dose curve; in most records, active means well fitted curve in the direction sought with a large enough effect; inconclusive means small, poorly fitted or top-dose-only effect, or another doubt; inactive means no such curve, though single readings can be large; an effect the other way counts as inactive or inconclusive.

Cn1nc(-c2ccc(C(=O)Nc3ccc(F)cc3)cc2)c2ccccc2c1=O	HCV inhibitor inconclusive, Pf growth 48h inconclusive (no result: NS1 inh)
CC(C)NC(=O)COc1nncc2ccccc12	none (no result: NS1 inh)
O=C(C[C@@H]1C/C=C\C[C@@H](Cc2ccc(F)cc2)C(=O)OC[C@@H](Cc2ccccc2)NC1=O)N[C@H](CO)Cc1ccccc1	none (no result: NS1 inh, Pf growth 48h, Pf growth 96h)
CCN(CC)CCCN(Cc1cc2cc3c(cc2[nH]c1=O)OCCO3)C(=O)Nc1ccccc1	Pf growth 48h 10µM (no result: Pf growth 96h)
COc1ccc(C2=NN(C(=O)CSc3cn(C)c4ccccc34)C(c3ccc(OC)cc3)C2)cc1 (stereo unspecified)	HCV inhibitor inconclusive, Pf growth 48h inconclusive, Pf growth 96h inconclusive
Cc1ccc2cccc(OCC(=O)Nc3cccc(S(=O)(=O)N4CCCC4)c3)c2n1	HCV inhibitor 5.6µM, Pf growth 48h 9.3µM, Pf growth 96h inconclusive (no result: NS1 inh)
COc1ccc(-c2c(C)nn3c(-c4ccccc4)cc(C)nc23)cc1	HCV inhibitor 11µM, Pf growth 96h inconclusive
O=C1CSC(c2cccs2)N1c1ccccc1 (stereo unspecified)	Pf growth 96h 7.38µM
COc1cc(C(=O)OCCN2CCOCC2)cc(OC)c1OC	none
O=C(NCCCn1ccnc1)c1ccc(N2CCCCC2)c([N+](=O)[O-])c1	HCV inhibitor inconclusive, Pf growth 96h inconclusive (no result: NS1 inh)
CCOc1ccc(C(C(=O)Nc2ccc(F)cc2)N(C(=O)Cn2nnc3ccccc32)C2CC2)cc1 (stereo unspecified)	NS1 inh inconclusive, Pf growth 48h inconclusive, Pf growth 96h 4.65µM
COc1ccc(CCC(=O)Nc2cccc(S(=O)(=O)N3CCCCCC3)c2)cc1OC	HCV inhibitor inconclusive, Pf growth 48h 10µM, Pf growth 96h inconclusive (no result: NS1 inh)
O=C(O)c1ccccc1C(=O)Nn1cnnc1	none
CCOC(=O)O[C@]1(C(=O)OCCl)CC[C@@H]2[C@H]3CCC4=CC(=O)C=C[C@]4(C)[C@@H]3[C@@H](O)C[C@@]21C	none (no result: HCV inhibitor, NS1 inh, AMA1 RON2 block, SARS PLP yeast)
CC(=O)N[C@@H](CS)C(=O)O	HCV inhibitor 10µM!
CCN(CC)CCNC(=O)c1ccc(NC(=O)c2c(C)nn(-c3ccc(F)cc3)c2Cl)cc1	Pf growth 48h inconclusive
Cc1ccc(C)n1NC(=O)c1ccccc1[N+](=O)[O-]	none
COc1ccc(CNC(=O)OC2CC3CC2[C@H]2CCCCN2C3=O)cc1 (stereo partly specified)	none (no result: HCV inhibitor, NS1 inh, Pf growth 48h, SARS PLP yeast, Pf growth 96h)
CCNC(=O)C1CCCN(C(=O)c2ccc(OC(F)F)cc2)CC1 (stereo unspecified)	none (no result: HCV inhibitor, NS1 inh, Pf growth 48h, SARS PLP yeast, Pf growth 96h)
CCOC(=O)C1=C(C)NC(=O)CC1c1cc(OC)c(OC)cc1Br (stereo unspecified)	Pf growth 48h 0.465µM, Pf growth 96h inconclusive (no result: NS1 inh)
N#CCCN(C(=O)CSc1nc2ccccc2c(=O)[nH]1)c1ccc(F)cc1	none (no result: NS1 inh, Pf growth 48h, Pf growth 96h)
CCc1ccc2[nH]c(=O)c(CN(CCCN3CCOCC3)C(=O)Nc3cccc(Cl)c3)cc2c1	HCV inhibitor 10µM, Pf growth 48h 5.2µM (no result: Pf growth 96h)
Cc1[nH]c(=S)c(C#N)c(-c2ccco2)c1C(=O)N(C)C	none (no result: NS1 inh)
O=C(Oc1ccc(/C=N/NC(=O)c2ccccc2O)cc1)c1ccccc1	Pf growth 96h 6.6µM (no result: Pf growth 48h)
O=C(CN(c1ccccc1Cl)S(=O)(=O)c1ccccc1)NCc1ccccc1	Pf growth 48h inconclusive, Pf growth 96h 12µM
Cc1nn(CC(=O)Nc2ccc(N3CCOCC3)cc2)c(C)c1[N+](=O)[O-]	none (no result: NS1 inh, Pf growth 48h, Pf growth 96h)
COc1ccc(N(C(C)=O)C2C=CS(=O)(=O)C2)c(OC)c1 (stereo unspecified)	Pf growth 96h 10.4µM
O=C(Nc1ccc([N+](=O)[O-])cc1)N1CCCCCC1	Pf growth 96h inconclusive (no result: SARS PLP yeast)
COC(=O)CCCC1=CC2=CC(=O)C(C)(OC(=O)c3cccs3)C(=O)C2=CN1CCc1c[nH]c2ccccc12 (stereo unspecified)	Pf growth 48h 8.3µM, Pf growth 96h 10µM
CCN(CC)S(=O)(=O)c1ccc(C(=O)NNC(=O)c2cccs2)cc1	Pf growth 96h 0.15µM
COc1ccc(NCc2cc3cc(OC)ccc3[nH]c2=O)cc1	HCV inhibitor inconclusive
CC(=O)Nc1ccc(S(=O)(=O)Oc2ccc(C(=S)N3CCCCC3)cc2)cc1	HCV inhibitor inconclusive
O=C(NCc1ccco1)C(c1ccc(F)cc1)N(CC1CCCO1)C(=O)Cn1nnc2ccccc21 (stereo unspecified)	none
COc1ccc(OC(C)C(=O)Nc2ccc(F)cc2F)cc1 (stereo unspecified)	none
Cc1cc(C)nc(N/N=C/c2cc(C)n(CC(F)(F)F)c2C)n1	Pf growth 48h inconclusive, Pf growth 96h inconclusive
Cc1nn(C)c(C)c1CN(C(=O)C1CCC(=O)N(C2CCCCCC2)C1)C(C)C (stereo unspecified)	Pf growth 48h inconclusive, SARS PLP yeast inconclusive, Pf growth 96h 12µM
O=[N+]([O-])c1ccc(Oc2ccc(S(=O)(=O)N3CCOCC3)cc2)cc1	HCV inhibitor 11µM, Pf growth 96h inconclusive
Cc1cccc(NC(=O)CCN2CCCCC2)c1	none
O=C(CCC(=O)c1ccc(Oc2ccccc2)cc1)Nc1cccc(Cl)c1	Pf growth 96h 5.9µM
Cc1cc(C)nc(SCc2nnc(SCC#N)n2-c2cccc(Cl)c2)n1	HCV inhibitor inconclusive, Pf growth 48h 7.4µM, Pf growth 96h inconclusive
